In the library only some 2.2% were active in any assay of this set; here they are far more common.
Abeta yeast res – qHTS for compounds that reverse cellular toxicity of Amyloid beta (A-beta) peptide in yeast: Primary Screen; yeast expressing A-beta42, growth rescue, OD600, 48 h; response scale: 0% DMSO, 100% iron-clioquinol control; Potency, µM (doses to about 46.1 µM), actives largely listed as activators; hit rate 0.063% among 410,000; AID 1347071, 2019; also: nearly all actives have a fitted effect of over 55% in size
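Growth rescue measured by 600 nm absorbance after 48 h yeast culture at 30 C with compound. Values normalized between DMSO and an equimolar ferric chloride plus clioquinol control.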
TDP43 rescue – qHTS of TDP-43 Inhibitors; Potency, µM (series often up to 46.1 µM), usual class: activators; TDP-43 expressing yeast growth rescue, BacTiter-Glo, 24 h; hit rate 1.8% among 410,000; also: nearly all actives have a fitted effect of over 50% in size
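Galactose-induced TDP-43 yeast, OD600=0.02, compound pinned; 24 hr, 30 deg C; BacTiter-Glo luminescence for growth. Inhibitors of TDP-43 toxicity read as activators.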
Mito fusion yeast – qHTS Assay for Small Molecule Inhibitors of Mitochondrial Division or Activators of Mitochondrial Fusion. S. cerevisiae fusion-defective mutant growth rescue, CellTiterGlo 48 h. Potency, µM (top dose mostly 46.1 µM), most hits filed as activators. hit rate 0.23% among 320,000. AID 485298, 2010; also: nearly all actives have a fitted effect of over 45% in size
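Luminescent cell viability in 1536-well qHTS format served as the measure of rescued growth in ts fusion-mutant S. cerevisiae cultured on non-fermentable YPEG for 48 hours at 37C.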
aSyn yeast inh – qHTS of alpha-syn Inhibitors | Yeast expressing alpha-synuclein, growth rescue, BacTiter-Glo, 24 h | hit rate 0.14% among 370,000 | AID 652106, 2013 | Potency, µM (titrated, usually from 46.1 µM), usual class: activators; also: nearly all actives have a fitted effect of over 65% in size
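Screening used galactose-induced yeast with toxic alpha-synuclein levels, exposed to compound for 24 hr at 30 deg C. Cell growth, read with BacTiter-Glo luminescence, gave the measured signal.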
FUS yeast rescue – qHTS for Suppressors of FUS Proteinopathy: Primary screen using FUS-linked yeast assay; S. cerevisiae FUS-expressing, growth rescue, OD600, 24 h; Potency, µM (series often up to 76.6 µM), hits mostly activators; AID 1347120, 2019; hit rate 0.24% among 390,000; also: nearly all actives have a fitted effect of over 55% in size
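Compound concentration series was pinned onto galactose-induced FUS-expressing yeast seeded at OD 0.005. Plates sat 24hr at 30C; absorbance at 600 nm gave growth. DMSO served as background control.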
Each line names hits and unclear results; the compound was inactive in the other large screens; ! = not active in a repeat. Calls follow the shape of the dose curve; as a rule, active = well fitted curve in the direction sought with a large enough effect; inconclusive = small, poorly fitted or top-dose-only effect, or another doubt; inactive = no such curve, though single readings can be large; an effect the other way counts as inactive or inconclusive.

CCOC(=O)CN1C(c2ccc(O)cc2)Nc2ccc(Br)cc2C1c1ccccc1 (stereo not drawn)	TDP43 rescue 20µM (no result: FUS yeast rescue)
CCCC(CCC)C(=O)NC1CC(=O)N(c2ccc3c(c2)OCCO3)C1 (stereo not drawn)	none (no result: Mito fusion yeast, aSyn yeast inh)
Cc1cc(C)c2oc(C(=O)Nc3c(C(=O)c4ccc(F)cc4)oc4ccccc34)cc(=O)c2c1	none (no result: Mito fusion yeast, aSyn yeast inh)
COC(=O)[C@]1(Cc2ccccc2)N[C@H](c2ccc(-c3cccc(Cl)c3)c(OC)c2)[C@@H]2C(=O)N(C)C(=O)[C@@H]21	FUS yeast rescue 14µM (no result: Mito fusion yeast)
COc1ccc(/C(C)=N\NC(=O)c2ccco2)cc1	none (no result: Abeta yeast res, TDP43 rescue, Mito fusion yeast, aSyn yeast inh)
Cc1ccnc(NC(=O)c2ccc([N+](=O)[O-])s2)c1	TDP43 rescue 8.91µM
COc1ccc2c(c1OC)C(=O)N1N=C(c3ccc(Cl)cc3)CC21 (stereo not drawn)	TDP43 rescue 35µM, Mito fusion yeast inconclusive
COc1ccc(OC)c(NC(=O)C2C3CCC(C3=C(C)C)C2C(=O)O)c1 (stereo not drawn)	TDP43 rescue 16µM
Cc1nc(Nc2ccccc2)sc1-c1ccccc1	TDP43 rescue 20µM (no result: FUS yeast rescue)
COc1cc(C(=O)NCC2CCCO2)cc(Br)c1OCc1ccccc1 (stereo not drawn)	TDP43 rescue 14.1µM, Mito fusion yeast inconclusive
COC(=O)C1=C(C)N(c2cc(Cl)cc(Cl)c2)C(=O)C1	TDP43 rescue 18µM
S=C(c1cccs1)N1CCN(c2ccccc2)CC1	TDP43 rescue 17.8µM (no result: Mito fusion yeast, FUS yeast rescue)
Cc1cccc(NC(=O)c2cc([N+](=O)[O-])ccc2Cl)c1O	TDP43 rescue 22µM
O=C(c1cc(-c2cccs2)on1)N1CCN(c2ccc(F)cc2)CC1	none
Cc1ccc(-c2ccnc3c(Br)c(C)nn23)cc1	aSyn yeast inh inconclusive
Nc1nnc(-c2cccc(Cl)c2Cl)c(N)n1	Mito fusion yeast 20.6µM!
COC(=O)C[C@H]1CC[C@@H]2[C@@H](COc3ccc(NS(=O)(=O)c4ccccc4Cl)cc3C(=O)N2C)O1	none (no result: Abeta yeast res, TDP43 rescue, Mito fusion yeast, aSyn yeast inh)
N/C(=N\OC(=O)c1ccc(F)cc1)c1cccc([N+](=O)[O-])c1	TDP43 rescue 13µM
Cc1ccc(S(=O)(=O)N2CCOCC2)cc1C(=O)Nc1ccccc1C(=O)O	none (no result: Mito fusion yeast, aSyn yeast inh)
C[C@H](CO)N1C[C@H](C)[C@@H](CN(C)C(=O)Nc2ccc(C(F)(F)F)cc2)Oc2c(NC(=O)C3CCCCC3)cccc2C1=O	TDP43 rescue inconclusive, FUS yeast rescue inconclusive (no result: Mito fusion yeast)
O=C(CSc1ccc2ccccc2n1)N1CCC(c2noc3ccc(F)cc23)CC1	Mito fusion yeast 20µM
COC(=O)c1ccc(CSc2nnc(Nc3ccccc3OC)s2)o1	TDP43 rescue 18µM
Cc1cccc(NC(=O)c2ccc([N+](=O)[O-])s2)c1C	Abeta yeast res inconclusive, TDP43 rescue 11.2µM
O=C(NC[C@H]1CCCO1)c1cccc2c1C(=O)c1ccc(-c3ccc(F)cc3OCc3ccccc3)cc1S2(=O)=O	aSyn yeast inh inconclusive, FUS yeast rescue 22.4µM (no result: Mito fusion yeast)
Oc1ccccc1C1C=C(c2ccc3c(c2)OCO3)NC(c2cccc(Cl)c2)N1 (stereo not drawn)	aSyn yeast inh 4.5µM (no result: Abeta yeast res, TDP43 rescue, Mito fusion yeast, FUS yeast rescue)
C[C@H](CO)N1C[C@H](C)[C@@H](CN(C)S(=O)(=O)c2cccc(C#N)c2)OCc2cn(nn2)CCCC1=O	none (no result: Mito fusion yeast)
Cc1ccccc1C(=O)Nc1ccccc1NC(=O)c1ccccc1Br	none
OC(CN1CCNCC1)Cn1ccc2ccccc21 (stereo not drawn)	none (no result: Abeta yeast res, TDP43 rescue, aSyn yeast inh, FUS yeast rescue)
COc1cccc(-c2nc(SCC(=O)Nc3ccc4c(c3)OCO4)c(-c3ccccc3)[nH]2)c1	TDP43 rescue 22µM, FUS yeast rescue inconclusive (no result: Mito fusion yeast, aSyn yeast inh)
CC(C)(C)C1CCc2c(sc(NC(=O)c3ccc(Cl)cc3)c2C(=O)NCc2ccco2)C1 (stereo not drawn)	none (no result: Mito fusion yeast, aSyn yeast inh)
Cc1ccsc1C1Nc2ccc3ncccc3c2C2=C1C(=O)CC(C)(C)C2 (stereo not drawn)	FUS yeast rescue 12.6µM
O=C(OC1CCCCC1)c1ccc(NC(=O)c2ccco2)cc1	TDP43 rescue 35.5µM
COc1ccc(-c2ccnc3ncnn23)cc1	none
COc1cc(SC)ccc1C(=O)N1CCC(Cc2ccccc2)CC1	Mito fusion yeast 21µM (no result: Abeta yeast res, TDP43 rescue, FUS yeast rescue)
CC1CCCN(CCCNC(=O)c2ccc3c(c2)N(Cc2ccc(Cl)cc2)C(=O)c2ccccc2S3(=O)=O)C1 (stereo not drawn)	none (no result: Mito fusion yeast, aSyn yeast inh)
Cc1[nH]n(C(N)=S)c(=O)c1N=Nc1ccc(S(=O)(=O)N2CCCCCC2)cc1	TDP43 rescue 4µM
O=C(c1ccccc1)c1c[nH]c(C(=O)C(Cl)(Cl)Cl)c1	none
CC(C)(O)CCc1c(-c2ccc(O)cc2O)oc2c3c(cc(O)c2c1=O)OC(C)(C)C=C3	TDP43 rescue 12.6µM, FUS yeast rescue inconclusive (no result: Mito fusion yeast)
Cc1ccccc1-n1c2nc(=O)[nH]c(=O)c-2cc2c(Cl)cccc21	TDP43 rescue 3.5µM (no result: Mito fusion yeast, aSyn yeast inh)
COc1nc(-c2ccccc2)c2cc(C)ccc2n1	TDP43 rescue 12.6µM
Cc1ccc(C(=O)OCc2nnc(-c3ccccc3)o2)o1	TDP43 rescue 17.8µM
O=C(/C(=N/N=C/c1ccc(O)c(O)c1O)c1ccccc1)c1ccccc1	aSyn yeast inh 16µM (no result: FUS yeast rescue)
C/C(=N\NC(=S)NCc1ccccc1)c1ccccc1	Abeta yeast res 3.55µM
C=CCn1c(O)c(N=NC(=S)Nc2ccc(OC)cc2)c2ccccc21	TDP43 rescue inconclusive
CCOC(=O)N1CCc2c(sc3c2c(=O)n(-c2ccc(Cl)cc2)c(=O)n3CC(C)C)C1	none (no result: Mito fusion yeast, aSyn yeast inh)
O=C(Cn1c(=O)cnc2ccccc21)Nc1cc(Cl)ccc1N1CCOCC1	TDP43 rescue 12.6µM (no result: Mito fusion yeast)
COc1ccc(-c2noc(N3CCN(c4ccc(Cl)cc4)CC3)n2)cc1OC	none (no result: Mito fusion yeast, aSyn yeast inh)
Cc1noc(Cn2c(=O)c3ccccc3n(CC(=O)Nc3ccc(Cl)cc3)c2=O)n1	none (no result: Mito fusion yeast, aSyn yeast inh)
FCCCOc1ccc(-c2ccnc3ncnn23)cc1	TDP43 rescue 22µM
O=C(c1cc(-c2cccs2)on1)N1CCN(c2ccccc2)CC1	TDP43 rescue 11.2µM
CS(=O)(=O)Nc1ccccc1C(=O)OCC(=O)N1CCC(c2ccccc2)=N1	TDP43 rescue 25.1µM, FUS yeast rescue inconclusive
O=c1cc(CSc2n[nH]c(-c3ccncc3)n2)nc2sccn12	none
CCOc1ccc(N2C(=O)CC(Cc3ccccc3OC)C2=O)cc1 (stereo not drawn)	none
OC(c1ccc(F)c(F)c1)c1nc(-c2ccccc2)cs1 (stereo not drawn)	TDP43 rescue 14µM (no result: Mito fusion yeast)
COc1ccc(OC)c(CCNC(=O)c2c(C)oc3ncn(CC(C)C)c(=O)c23)c1	TDP43 rescue 25µM, FUS yeast rescue inconclusive (no result: Mito fusion yeast, aSyn yeast inh)
CC(=O)c1sc(Nc2cccc(C)c2)nc1C	TDP43 rescue 7.08µM
NC(=O)c1sc2nc3c(c(-c4ccco4)c2c1N)CCC3	aSyn yeast inh 10µM
CC(=O)Nc1ccc(C23CC4CC(CC(C4)C2)C3)cc1	none
